Assay results taken from PubChem BioAssay AID602192 (The Scripps Research Institute Molecular Screening Center, 2012).
The campaign covered roughly 2,400 compounds. About 750 (31%) were called active.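 How the source made its calls: active means mean activation across replicates above the hit cutoff set in the earlier primary screen (cut at about 8% in these data); inactive means the rest.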 These entries were drawn from the full list.

biological target: Melanocortin receptor 4 (Homo sapiens) (UniProt P32245); assay: activators of MC4R arrestin recruitment – cell-based, luminescence, U2OS, confirmation (AID 602192); conditions: U2OS MC4R beta-arrestin recruitment, at 8.9 µM, active compounds read high, scaled DMSO 0%, Melanotan II 100%
Sequence (P32245 whole entry, looked up): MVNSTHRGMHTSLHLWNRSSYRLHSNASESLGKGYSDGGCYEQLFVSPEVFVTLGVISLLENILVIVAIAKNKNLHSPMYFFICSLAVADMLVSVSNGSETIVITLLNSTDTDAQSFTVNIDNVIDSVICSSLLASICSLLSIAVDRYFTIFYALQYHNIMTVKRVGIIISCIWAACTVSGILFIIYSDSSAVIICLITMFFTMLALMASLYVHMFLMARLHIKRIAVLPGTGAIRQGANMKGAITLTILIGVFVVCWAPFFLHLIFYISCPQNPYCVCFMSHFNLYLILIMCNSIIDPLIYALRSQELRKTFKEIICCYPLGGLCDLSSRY

Compound | activation
CC(=O)Nc1ccc(-c2csc(NC(=O)Nc3ccccc3)n2)cc1 | 26.9% (active)
Cc1ccc(-c2csc(SCC(=O)Nc3cc(C)on3)n2)cc1 | 3.04% (inactive)
NC(N)=Nc1nc(-c2ccccc2)c2cc(Cl)ccc2n1 | 19.8% (active)
COc1ccc(S(=O)(=O)N2CCC(C(=O)OCC(=O)c3ccccc3)CC2)cc1[N+](=O)[O-] | 5.6% (inactive)
CCN1C[C@@H]2[C@@H]3C(=O)N(Cc4ccccc4)C(=O)[C@@H]3[C@](Cc3ccccc3)(C(=O)OC)N2C1=NC1CCCCC1 | 17% (active)
Cc1ccc(-n2cc3ccc([N+](=O)[O-])cc3n2)cc1 | 5.74% (inactive)
COc1ccc(OCC(=O)Nc2ccc(N3CCC(C)CC3)cc2)cc1 | 2.6% (inactive)
CCn1c(SCC(=O)Nc2cccc(F)c2)nnc1-c1cc2cc(Br)ccc2o1 | 2.27% (inactive)
Cc1ccc(C(=O)Nc2ccc(NC(=O)c3cccs3)cc2)c(C)c1 | 2.47% (inactive)
O=C(Nc1ccc2oc(-c3ccc4ccccc4c3)nc2c1)c1cccs1 | 3.96% (inactive)
COc1cccc(CNCCc2c[nH]c3ccccc23)c1OCc1ccccc1F | 32% (active)
CCOC(=O)c1c(-c2ccc(C)cc2C)csc1NC(=O)CSc1nnnn1C | -1.45% (inactive)
Cc1cccc(C)c1OC(=O)CSc1nnc(-c2ccccc2)o1 | 2.94% (inactive)
Cc1ccsc1/C=N/Nc1ccc(Cl)nn1 | 2.12% (inactive)
COc1cc(/C=C2\Oc3ccc(C#Cc4ccc(O)cc4)cc3C2=O)cc(OC)c1 | 17.7% (active)
COc1cc(/C=C(\C#N)C(=O)Nc2ccc3ccccc3c2)c([N+](=O)[O-])cc1OC | 5.51% (inactive)
Cc1csc(NC(=O)c2ccc(-c3ccc(Cl)cc3Cl)o2)n1 | 9.09% (active)
COc1cccc2sc(N(CCCN(C)C)C(=O)C(c3ccccc3)c3ccccc3)nc12 | 19.5% (active)
COC(=O)c1nc2n(n1)C(c1ccc([N+](=O)[O-])cc1)C(C(=O)Nc1ccc(Cl)cc1)=C(C)N2 (configuration not stated) | -3.03% (inactive)
CC(C)Oc1c(Br)cc(Br)cc1/C=N/NC(N)=S | 13.3% (active)
CCOc1ccc(/C=C/C(=O)OCC(=O)c2ccccc2OC)cc1OC | 4.4% (inactive)
O=C(NC1CCCCCC1)c1cccnc1Sc1ccc(Cl)cc1 | 0.48% (inactive)
COc1ccccc1-c1cc(NC(C)=O)c2ncc(-c3ccc(F)cc3)n2c1 | 15.2% (active)

Compound | activation
N#CC(=C1SC=CS1)c1nc(-c2ccccc2)cs1 | -2.79% (inactive)
CC(=O)c1sc(NC(=O)CCCOc2ccccc2C)nc1C | 5.8% (inactive)
CCN(CC)C(=O)Oc1ccc(Br)cc1C(=O)Nc1ccc(F)c(Cl)c1 | -3.02% (inactive)
Clc1ccc(Nc2ncnc3c2nnn3Cc2ccccc2)cc1 | -0.43% (inactive)
O=C(CCCn1c(SCC(=O)c2ccc(F)cc2)nc2ccccc2c1=O)NCc1ccco1 | 4.27% (inactive)
O=C(Nc1nc(-c2ccc(-c3ccccc3)cc2)cs1)c1cnccn1 | 10.5% (active)
COc1ccc2nc(NC(=O)c3ccc(Br)s3)sc2c1 | 5.97% (inactive)
CSc1nc2sc3c(c2c(=O)[nH]1)CCc1ccccc1-3 | 9.67% (active)
Cc1cc(/C=C(/C#N)C(=O)Nc2ccc(Cl)cc2)c(C)n1-c1cccnc1 | 0.76% (inactive)
CCN1CCN(CCNC(=O)c2ccc(/C=C3/Sc4ccccc4N(Cc4cccc(C)c4)C3=O)cc2)CC1 | 9.47% (active)
COC(=O)c1sccc1NC(=O)c1cc(OC)c(OC)c(OC)c1 | 3.33% (inactive)
Cc1ccc(Nc2nnc(SCC(=O)c3cc4ccccc4o3)s2)cc1C | 1.84% (inactive)
COc1ccc(C(=O)c2oc3ccc(Br)cc3c2NC(C)=O)cc1 | 1.93% (inactive)
COc1cccc(CNC(=O)c2nnn(CC(=O)Nc3cc(Cl)ccc3C)c2N)c1 | 2.75% (inactive)
CC(C)c1ccc2c(c1)c(SC(C)(C)C)c(CC(C)(C)C(=O)O)n2Cc1ccc(Cl)cc1 | 6.79% (inactive)
CC(=O)Nc1ccc(NC(=O)c2sc3nc4c(c(-c5ccc(C)cc5)c3c2N)CCC4)cc1 | 5.71% (inactive)
Cc1nn2cc(-c3ccc(Cl)cc3)cnc2c1Br | -1.24% (inactive)
Brc1ccc(-c2csc(N/N=C/c3cccnc3)n2)cc1 | -2.16% (inactive)
O=C(CCCCCn1c(=S)[nH]c2cc3c(cc2c1=O)OCO3)N1CCN(c2ccc(F)cc2)CC1 | 5.47% (inactive)
Cc1ccc(-n2nc(C)c(/C=N/NC(=O)c3cccs3)c2Cl)cc1 | 12% (active)
CCN1CCC2(CC1)N=C(c1ccc(F)cc1)C(=S)N2C(=O)c1ccc(C)cc1 | 6.69% (inactive)
CCC(=O)c1cc2c(cc1NC(=O)c1cccs1)OCCO2 | 6.01% (inactive)
CCCCCCCCCCOC(=O)Cn1c(COc2cccc(OC)c2)[n+](C)c2ccccc21 | 21.6% (active)

Compound | activation
COc1ccc(Nc2oc(-c3ccccc3Cl)nc2C#N)cc1 | 6.82% (inactive)
CN(C)C(=O)c1cccc(-c2cnc3c(NC=O)cc(-c4ccc(F)cc4)cn23)c1 | 9.94% (active)
Cc1cccc(NC(=O)Nc2cccc(Oc3c(F)c(F)c(F)c(F)c3F)c2)c1 | -1.61% (inactive)
COc1ccc(Cl)cc1-n1c(C)cc(C(=O)OCC(=O)N2CC(=O)Nc3ccccc32)c1C | 10.5% (active)
O=C1N/C(=C/c2cccn2-c2ccccc2)C(=O)N1c1cccc(Cl)c1 | 13.2% (active)
CCOC(=O)c1c(-c2ccccc2)oc2cc(Br)c(O)c(C=O)c12 | 12.2% (active)
O=C(COC(=O)c1cccc(Br)c1)Nc1cccc2c1C(=O)c1ccccc1C2=O | 8.85% (active)
Cc1cc(C)cc(C(=O)OCC(=O)NCCNC(=O)COC(=O)c2cc(C)cc(C)c2)c1 | 0.95% (inactive)
CSc1ccc(/C=N\NC(=O)COc2ccc(Cl)cc2Br)cc1 | 4.69% (inactive)
COc1c(Cl)cc(C(=O)Nc2ccc(Cl)cn2)cc1Cl | 2.15% (inactive)
COc1ccc(Cc2nnc(NC(=O)c3ccc(OC)cc3OC)s2)cc1 | -0.87% (inactive)
Cc1ccc(-n2nc3cc(Cl)c(NC(=O)c4ccco4)cc3n2)cc1 | 0.27% (inactive)
Oc1ccccc1N1CCN(c2ncnc3sc(-c4ccccc4)cc23)CC1 | 3.16% (inactive)
Cn1c(=S)sc2ccc3ccccc3c21 | 2.83% (inactive)
COc1ccccc1NC(=O)Nc1nnc(Cc2ccc(F)cc2)s1 | 4.89% (inactive)
CN(C)CCNC(=O)c1cccc(-c2cnc3c(NC=O)cc(-c4cccc(C(F)(F)F)c4)cn23)c1 | 20.8% (active)
CSc1ccc(S(=O)(=O)NCc2ccc(Cl)cc2)cc1 | 1.19% (inactive)
CCOC(=O)c1[nH]c2c(c1-c1ccccc1)C(=O)CC(c1ccc(Cl)cc1)C2 (configuration not stated) | 2.82% (inactive)
CCc1ccc(Nc2ncc3c(n2)CC(c2ccco2)CC3=O)cc1 (configuration not stated) | 0.77% (inactive)
Cc1c(-c2ccccc2)n[nH]c1C(=O)N=Nc1c(O)[nH]c2ccccc12 | 3.31% (inactive)
COc1cc(NC(=O)c2cncc(-c3ccc(C#N)cc3)c2)cc(C(=O)Nc2cccc(C(F)(F)F)c2)c1 | 2.95% (inactive)
